Laboratory results from PubChem BioAssay (NCI).
This is part of a sample that, as a whole, favours compounds with a hit. Of some 83,000 tested, about 20% had one in any assay.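 Treatment: one concentration, 48 hours, 96-well format. Scoring: percent growth, with anything below 10 considered active.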 Unmarked numbers belong to inactive results. Calls of active or inactive are those of the source.

These compounds were tested on SF-295 CNS (assay: NCI-60 one-dose screen, 48 h (100 = growth as untreated, 0 = no growth, -100 = all killed)). Conditions: 10 µM unless noted.
`O=C1C(Cl)=C(NCCCN2CCOCC2)C(=O)c2ccccc21` showed a growth of 109%. Work on `COC(=O)c1cc(-c2ccc(C)cc2)n(C(=O)CSc2nc3sc(C(N)=O)c(C)c3c(=O)n2Cc2ccccc2)n1` yielded a growth of 109%. With `COc1cccc(OC)c1OC(=O)c1ccccc1` the growth was 79.5%. With `Oc1ccc2ccccc2c1C1NN=C(c2ccccc2)S1` (configuration not stated) the growth was -8.68% (active). `CCCCC/C=C\C/C=C/CCCCCCCCNC(=O)Nc1ccc([N+](=O)[O-])cc1` was tested, and the growth was 56.4%. With `Clc1ccc(Nc2ccnc(N3CCN(c4ccnc5cc(Cl)ccc45)CC3)n2)cc1` the growth was 18.8%. In the case of `Cc1ccc(S(=O)(=O)N(c2ccc(Cl)cc2)c2ccc(Br)cc2C(=O)O)cc1`, the growth is reported as 112%. In the case of `CCN1CCN(C(=S)SCC(=O)Nc2nc3ccc(OC)cc3s2)CC1`, the growth is reported as 121%. For `Cn1c2ccccc2c2nn(Cc3ccccc3)c(=O)nc21`, the growth was 97.4%. `Clc1ccc2c(N3CCN(c4ccnc(NC5CCCCC5)n4)CC3)ccnc2c1` was tested, and the growth was 39.3%. With `Cn1c2ccccc2c2nn(C(=O)c3ccccc3)c(=O)nc21` the growth was 98.2%. `NC(=S)N/N=C1\c2ccccc2-c2c(F)c(F)c(F)c(F)c21` was tested, and the growth was 99.5%. Work on `NC(=O)c1cc(I)ccc1NC(=O)COc1ccc(Cl)cc1Cl` yielded a growth of 90.2%. `CCC12CCC3c4ccc(O)cc4CCC3C1CC(O)C2O` (configuration not stated) gave a growth of 58.1%. With `C=C(C)COC(=O)c1ccccc1C(=O)OCC1(C)CO1` (configuration not stated) the growth was 91.9%. With `COc1ccc(NC(=O)COc2ccccc2)c(C(N)=O)c1` the growth was 13.3%. Compound `NC(=O)c1cc(I)ccc1NC(=O)COc1ccccc1` has a growth of 12.6%. Compound `O=C(Nc1ccccc1O)c1ccc(NS(=O)(=O)c2cccc3cccnc23)cc1` has a growth of 62.9%. Work on `CC(=O)OC[C@H](O)[C@@]1(O)CC[C@H]2[C@@H]3CCC4=CC(=O)CC[C@]4(C)[C@H]3[C@@H](O)C[C@@]21C` yielded a growth of 111%. In the case of `COc1cc(NC(=O)COc2ccccc2)c(C(N)=O)cc1OC`, the growth is reported as 7.73% (active). `COc1c(Cl)ccc2c(-c3nc4cc(Cl)c(F)cc4s3)cc(=O)oc12` was tested, and the growth was 97.7%. Work on `CC(=O)Nc1ccc(S(=O)(=O)N/N=C\c2ccc(Cl)c(Cl)c2)cc1` yielded a growth of 108%. `COc1ccc(/C=C(\C#N)c2ccc(OC)cc2)cc1` showed a growth of 47%. `CCCCNNC(=O)c1ccc(Br)cc1` gave a growth of 38.4%. Work on `CC(=O)c1cc(C)c(OC(=O)c2ccccc2)c(C)c1` yielded a growth of 107%. `Cc1ccc(C(=O)Nc2ccccc2N)cc1` showed a growth of 62.5%. Work on `Oc1ccccc1/C=N/Nc1nc2ccccc2s1` yielded a growth of 27.9%. `COc1cccc(OC(=O)c2ccccc2)c1OC(=O)c1ccccc1` was tested, and the growth was 83.6%. For `CCSc1nnc2c3cc(Br)ccc3n(C)c2n1`, the growth was 93.7%. Compound `N#CCCN1CCN(CCC#N)C1=S` has a growth of 93.3%. For `COC(=O)/C=C1/CCC2C3CCC4=CC(=O)C(Br)CC4(C)C3C(=O)CC12C` (configuration not stated), the growth was 95.4%. Compound `CN1CCN(CCCn2c3c(sc4ncccc43)c(=O)n3nnc(-c4ccccc4)c23)CC1` has a growth of 98.6%.
